Where “and” joins values, the source holds several entries; their conditions need not be identical. Identical values can stand only once. About 83,000 compounds went through this panel and 20% of them were active in at least one assay; those are over-represented in the sample as a whole.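 Step 1: grow cells in 96-well plates. Step 2: add test compound at a single concentration. Step 3: incubate 48 h. Step 4: record percent growth.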 Calls of active or inactive are those of the source. How the source made its calls: active means growth percent below 10; inactive means the rest.
Columns and labels:
Experiment in all cases: NCI-60 one-dose screen, 48 h (100 = growth as untreated, 0 = no growth, -100 = all killed)
Conditions in all cases: 10 µM unless noted
SR leukemia = system: SR leukemia
RPMI-8226 leukemia = system: RPMI-8226 leukemia
OVCAR-5 ovarian = system: OVCAR-5 ovarian
OVCAR-4 ovarian = system: OVCAR-4 ovarian
SK-OV-3 ovarian = system: SK-OV-3 ovarian
IGROV1 ovarian = system: IGROV1 ovarian
OVCAR-3 ovarian = system: OVCAR-3 ovarian
HS 578T breast = system: HS 578T breast
NCI/ADR-RES ovarian = system: NCI/ADR-RES ovarian
T-47D breast = system: T-47D breast
BT-549 breast = system: BT-549 breast
MDA-MB-435 melanoma = system: MDA-MB-435 melanoma
SW-620 colon = system: SW-620 colon
MCF7 breast = system: MCF7 breast
HCT-116 colon = system: HCT-116 colon
HCC-2998 colon = system: HCC-2998 colon
KM12 colon = system: KM12 colon
OVCAR-8 ovarian = system: OVCAR-8 ovarian

Measured: growth

CCOC(=O)c1nc2c3ccccc3cnn2c1C(=O)c1ccc(OC)cc1
inactive: SR leukemia 90.6% | RPMI-8226 leukemia 95.6% | OVCAR-5 ovarian 106% | OVCAR-4 ovarian 89.4% | SK-OV-3 ovarian 81.6% | IGROV1 ovarian 105% | OVCAR-3 ovarian 110% | HS 578T breast 101% | NCI/ADR-RES ovarian 94.4% | T-47D breast 85.9% | BT-549 breast 98.2% | MDA-MB-435 melanoma 107% | SW-620 colon 99.2% | MCF7 breast 80.8% | HCT-116 colon 92% | HCC-2998 colon 99.2% | KM12 colon 102%

COc1ccc(NC(=O)Nc2ccccc2CNc2nc(Nc3ccc(OCCN4CCCC4)cc3)ncc2Cl)cc1
inactive: SR leukemia 11.6% | OVCAR-5 ovarian 21.1% | SK-OV-3 ovarian 58.5% | IGROV1 ovarian 24.3% | T-47D breast 27.2% | BT-549 breast 32% | HCC-2998 colon 16.3%
active: RPMI-8226 leukemia -18.5% | OVCAR-8 ovarian -18.2% | OVCAR-3 ovarian -83.8% | HS 578T breast -67.7% | NCI/ADR-RES ovarian 6.48% | SW-620 colon 2.1% | MCF7 breast -60.5% | HCT-116 colon -20.1% | KM12 colon 0.945%

CCCN1C(=O)/C(=c2\sc3n(c2=O)NC2C(N=3)N(CC)C(=O)N2CC)c2ccccc21 (stereo not given)
active: OVCAR-3 ovarian 9.19% | NCI/ADR-RES ovarian 8.06% | MDA-MB-435 melanoma -10.6%
inactive: SR leukemia 30.6% | RPMI-8226 leukemia 45.5% | OVCAR-5 ovarian 39.6% | OVCAR-4 ovarian 63% | SK-OV-3 ovarian 63.6% | IGROV1 ovarian 38.9% | HS 578T breast 27.8% | T-47D breast 26.2% | BT-549 breast 62.8% | SW-620 colon 31.5% | MCF7 breast 17.5% | HCT-116 colon 15.6% | KM12 colon 30.3%

ON=C1CCCCCCCC1
inactive: SR leukemia 90.9% and 97.5% | RPMI-8226 leukemia 103% and 102% | OVCAR-5 ovarian 103% and 105% | OVCAR-4 ovarian 115% and 113% | SK-OV-3 ovarian 100% and 103% | IGROV1 ovarian 113% and 111% | OVCAR-3 ovarian 111% | HS 578T breast 107% and 108% | NCI/ADR-RES ovarian 103% and 105% | BT-549 breast 110% and 101% | MDA-MB-435 melanoma 103% and 113% | SW-620 colon 108% and 105% | MCF7 breast 98.9% and 91.3% | HCT-116 colon 105% and 104% | HCC-2998 colon 100% and 103% | KM12 colon 97% and 97.8%

CC(=NCc1ccccc1)c1ccc(O)cc1O
inactive: SR leukemia 93.5% | RPMI-8226 leukemia 96.6% | OVCAR-5 ovarian 104% | OVCAR-4 ovarian 101% | SK-OV-3 ovarian 103% | IGROV1 ovarian 105% | OVCAR-3 ovarian 103% | HS 578T breast 112% | NCI/ADR-RES ovarian 98.4% | T-47D breast 92.2% | BT-549 breast 91.9% | MDA-MB-435 melanoma 114% | SW-620 colon 109% | MCF7 breast 97.8% | HCT-116 colon 104% | HCC-2998 colon 92.5% | KM12 colon 104%

O=C(Nc1ccc2ccccc2c1)c1cc2ccccc2cc1O
inactive: SR leukemia 82% | RPMI-8226 leukemia 49.9% | OVCAR-5 ovarian 98.8% | OVCAR-4 ovarian 82.9% | SK-OV-3 ovarian 94.3% | IGROV1 ovarian 59.8% | HS 578T breast 105% | NCI/ADR-RES ovarian 87.6% | BT-549 breast 81.5% | MDA-MB-435 melanoma 103% | SW-620 colon 103% | MCF7 breast 65.9% | HCT-116 colon 92.3% | HCC-2998 colon 107%
active: OVCAR-3 ovarian -0.789% | KM12 colon -36.8%

Cc1ccc(/C=C/c2c(C(=O)/C=C/c3ccccc3)c(C)nc3ccccc23)cc1
active: RPMI-8226 leukemia -7.87% | OVCAR-5 ovarian 1.05% | OVCAR-3 ovarian -22% | NCI/ADR-RES ovarian 8.38% | MDA-MB-435 melanoma -45.4% | SW-620 colon 3.35% | HCT-116 colon -54.7%
inactive: SR leukemia 12.7% | OVCAR-4 ovarian 39.9% | SK-OV-3 ovarian 70.1% | IGROV1 ovarian 11.3% | HS 578T breast 35.6% | T-47D breast 16.1% | BT-549 breast 41.5% | MCF7 breast 12.6% | KM12 colon 13.1%

COc1ccc(/C=C/C(=O)c2cc3c(N)c(C(=O)Nc4ccccc4Cl)sc3nc2C)cc1
active: OVCAR-4 ovarian -13%
inactive: SR leukemia 53.1% | RPMI-8226 leukemia 53% | OVCAR-5 ovarian 79% | SK-OV-3 ovarian 58.5% | IGROV1 ovarian 26.9% | OVCAR-3 ovarian 21.1% | HS 578T breast 10.3% | NCI/ADR-RES ovarian 42.9% | T-47D breast 30.3% | BT-549 breast 59% | SW-620 colon 48.1% | MCF7 breast 17.2% | HCT-116 colon 59% | HCC-2998 colon 51.3% | KM12 colon 51.6%

C=CCNC(=O)Cc1c(-c2ccc(OC)cc2)oc2c(OC)c3c(c(OC)c12)OCO3
inactive: SR leukemia 97.4% | RPMI-8226 leukemia 97.5% | OVCAR-5 ovarian 101% | OVCAR-4 ovarian 102% | SK-OV-3 ovarian 110% | IGROV1 ovarian 82.3% | OVCAR-3 ovarian 118% | HS 578T breast 103% | NCI/ADR-RES ovarian 98.2% | T-47D breast 101% | BT-549 breast 100% | MDA-MB-435 melanoma 103% | SW-620 colon 103% | MCF7 breast 83.9% | HCT-116 colon 92.8% | HCC-2998 colon 116% | KM12 colon 96.2%

S=c1nc(CS)[nH]c2ccccc12
inactive: SR leukemia 101% | RPMI-8226 leukemia 102% | OVCAR-5 ovarian 102% | OVCAR-4 ovarian 94.3% | SK-OV-3 ovarian 100% | IGROV1 ovarian 85.7% | OVCAR-3 ovarian 106% | HS 578T breast 94.1% | NCI/ADR-RES ovarian 101% | T-47D breast 109% | BT-549 breast 101% | MDA-MB-435 melanoma 101% | SW-620 colon 98.5% | MCF7 breast 79.6% | HCT-116 colon 100% | HCC-2998 colon 110% | KM12 colon 100%

O=c1ccc2nc(-c3ccccn3)nn(-c3ccccc3)c-2c1
inactive: RPMI-8226 leukemia 50.3% | OVCAR-5 ovarian 109% | OVCAR-4 ovarian 81.8% | SK-OV-3 ovarian 84.9% | IGROV1 ovarian 87.9% | HS 578T breast 93.9% | NCI/ADR-RES ovarian 98% | BT-549 breast 86.6% | MDA-MB-435 melanoma 90.7% | HCT-116 colon 48.7% | HCC-2998 colon 98.8% | KM12 colon 98.4%
active: SR leukemia 5.21% | OVCAR-3 ovarian -21.9% | T-47D breast -28.4% | SW-620 colon -61.8% | MCF7 breast -56%

C#CCOCC1CN(C)C(=O)O1 (stereo not given)
inactive: SR leukemia 69.7% | RPMI-8226 leukemia 110% | OVCAR-5 ovarian 126% | OVCAR-4 ovarian 116% | SK-OV-3 ovarian 133% | IGROV1 ovarian 108% | OVCAR-3 ovarian 109% | HS 578T breast 109% | NCI/ADR-RES ovarian 109% | BT-549 breast 131% | MDA-MB-435 melanoma 101% | SW-620 colon 97% | MCF7 breast 90.2% | HCT-116 colon 119% | HCC-2998 colon 109% | KM12 colon 107%

O=c1c2c([nH]c3ccccc13)CCCC2
inactive: SR leukemia 87.9% and 10.9% | RPMI-8226 leukemia 87.2% and 38.6% | OVCAR-5 ovarian 91.3% and 78.2% | SK-OV-3 ovarian 104% and 44.2% | IGROV1 ovarian 111% and 44.1% | HS 578T breast 98.2% and 72.4% | NCI/ADR-RES ovarian 104% and 22.2% | T-47D breast 105% and 55.5% | BT-549 breast 106% and 59% | SW-620 colon 92.6% and 16.1% | MCF7 breast 88.7% and 17.7% | HCT-116 colon 95.6% and 23.5% | HCC-2998 colon 55.5% | KM12 colon 99.2% and 19.7%
103% (inactive) and -56.9% (active): MDA-MB-435 melanoma
118% (inactive) and -8.45% (active): OVCAR-3 ovarian

OCCN1CCN(CC/C=C2\c3ccccc3Sc3ccc(Cl)cc32)CC1
1.43% (active) and 32.3% (inactive): HS 578T breast
active: RPMI-8226 leukemia -35.8% and -38.4% | MDA-MB-435 melanoma -70.8% and -44.4% | SW-620 colon -75.2% and 0.592% | HCT-116 colon -59.8% and -45.1%
inactive: OVCAR-8 ovarian 79.4% and 86.4% | OVCAR-5 ovarian 41.8% and 63.4% | OVCAR-4 ovarian 71.9% and 128% | SK-OV-3 ovarian 77.8% and 77.2% | IGROV1 ovarian 26.3% | OVCAR-3 ovarian 42.4% and 37.7% | NCI/ADR-RES ovarian 58.2% and 76.6% | T-47D breast 48.6% and 57.4% | BT-549 breast 67.5%
2.71% (active) and 36.2% (inactive): KM12 colon
-91.4% (active) and 12.7% (inactive): HCC-2998 colon
17.3% (inactive) and 4.22% (active): MCF7 breast

Cc1ccc(C(=O)c2ccc(CC(=O)N=Nc3c(O)[nH]c4ccc(OC(F)(F)F)cc34)n2C)cc1
inactive: SR leukemia 102% | RPMI-8226 leukemia 102% | OVCAR-5 ovarian 100% | OVCAR-4 ovarian 118% | SK-OV-3 ovarian 96.9% | IGROV1 ovarian 85.2% | OVCAR-3 ovarian 117% | HS 578T breast 94.5% | NCI/ADR-RES ovarian 92.4% | BT-549 breast 95.3% | MDA-MB-435 melanoma 97.9% | SW-620 colon 95.7% | MCF7 breast 91.5% | HCT-116 colon 97% | HCC-2998 colon 119%

— PubChem BioAssay (NCI)
